An excerpt weighted towards active compounds, which were near 3.6% of everything screened.
BJeLR lethal = BJeLR cell viability loss | BJeLR (HRASV12) viability, CellTiter-Glo ATP luminescence, 48 h | inhibition, % (no concentration beside the values) | 0.17% of 300,000 active | AID 1554; in the data active = inhibition above about 50%; inconclusive = no clear call, values can overlap the other calls
Anthrax LF prot = anthrax lethal factor protease inhibition | 0.12% of 360,000 active | P15917 | inhibition, % at 10 µM | multiplex microsphere protease cleavage assay, LF; also: plate controls were buffer without enzyme for full effect and enzyme alone for no effect
BoNT-F LC inh = blocks Botulinum neurotoxin F light chain protease. Multiplex microsphere protease cleavage assay, flow cytometry. inhibition, % at 10 µM. 0.22% of 360,000 active; in the data active = inhibition above about 35%, passing the limit was not always enough; inconclusive = no clear call, values can overlap the other calls; also: plate controls were buffer without enzyme for full effect and enzyme alone for no effect
Autofluor counter = counter-screen for toxin protease inhibitors: compound fluorescence; compound autofluorescence counterscreen, microsphere flow cytometry; stronger effect = higher value; fluorescence intensity (concentration not given with the values); 3.1% of 360,000 active; in the data active = fluorescence intensity above about 16000; inconclusive = no clear call, values can overlap the other calls
BoNT A protease = blocks Botulinum neurotoxin A light chain protease. multiplex microsphere protease substrate cleavage, flow cytometry. inhibition, % at 10 µM. 0.17% of 360,000 active; also: plate controls were buffer without enzyme for full effect and enzyme alone for no effect
3CLpro inhibitor = SARS-CoV 3CLpro protease inhibition; inhibition, % at 6 µM; recombinant SARS-CoV 3CLpro, quenched FRET peptide cleavage; P0C6X7; 0.14% of 290,000 active; in the data active = inhibition above about 12%
Active calls of the source: *; ? = inconclusive; nt = no result shown; ! = a repeat was not active. Rule as the data show it, unless noted: active = inhibition above about 30%; inconclusive = no clear call, values can overlap the other calls; inactive = below that.

SMILES | BJeLR lethal | Anthrax LF prot | BoNT-F LC inh | Autofluor counter | BoNT A protease | 3CLpro inhibitor
CC(C)Oc1ccc(N2CC(C(=O)NC3=NCCS3)CC2=O)cc1 (stereo not given) | 7 | -1 | 1 | 3391 | -1 | 1
Nc1nnnn1CC(=O)OCc1cccc(Br)c1 | 8 | -1 | -2 | 23207* | ? | -1
N#CCCN(C(=O)COC(=O)C1CCN(S(=O)(=O)c2cccs2)CC1)c1ccccc1 | -4 | -11 | -4 | 4424 | 0 | 0
CCOc1cccc(=O)c2c(C)n(Cc3ccco3)c(C)c12 | -1 | -2 | 1 | 22022* | 2 | 3
O=C(COCc1ccccc1)N[C@@H]1c2ccccc2CC[C@@H]1OCc1ccccc1 | nt | -3 | 0 | 3847 | -1 | nt
CCN(Cc1ccc(NC(C)=O)cc1)CC1CCCN(CCc2cccc(OC)c2)C1 (stereo not given) | 9 | nt | nt | nt | nt | 1
CCCn1c(=O)c2ccccc2n2c(SCC(=O)NCc3cccs3)nnc12 | 4 | 5 | 34 | 3805 | 2 | -2
CC(C)C(NCc1c(Cl)cccc1Cl)C(=O)O (stereo not given) | -2 | -1 | 7 | 21266* | 5 | -5
O=C(NC1CCCCCC1)c1cc(S(=O)(=O)N2CCC3(CC2)OCCO3)ccc1F | 2 | -2 | -1 | 7724 | -1 | 0
Cc1ccc(C)c(N(CC(=O)N/N=C/c2ccc(-c3ccc([N+](=O)[O-])cc3)o2)S(=O)(=O)c2ccccc2)c1 | -5 | 42* | 32 | 5236 | 50* | -3
N#Cc1cc(-c2ccccc2)cnc1Sc1ccc(Cl)cc1 | -2 | -2 | -3 | 24808* | -2 | -6
O=C(c1cccnc1)N1CCCc2ccccc21 | -4 | -2 | -2 | 20718* | 0 | -2
O=c1[nH]ncc(N/N=C\c2cccnc2)c1Cl | 1 | nt | nt | nt | nt | -3
O=C(c1cnc2n(c1=O)CCS2)N1CCCc2ccccc21 | 5 | 1 | 4 | 22039* | 3 | 5
Cc1ccccc1Nc1nc(N)nc(COC(=O)c2cccn2C)n1 | 9 | 8 | 4 | 9913 | 2 | -4
COc1ccc2c(c1)SCC(=O)N2C | 0 | 2 | -2 | 21232* | -5 | -1
Cc1ccc2nc(C)/c(=N\O)c(C)nc2c1 | 8 | -1 | -5 | 16928* | -2 | 2
Cc1cccc(OCCC(=O)NCC(c2ccco2)N2CCCCC2)c1 (stereo not given) | -2 | -1 | -1 | 20481* | ? | 1
Cc1cc(Br)ccc1OCCCCN1CCCCC1 | 5 | -1 | -1 | 2245 | 0 | 5
CCOC(=O)c1c(CN2CCCCC2)oc2ccc(OC)cc12 | -6 | 0 | 0 | 19520*! | 1 | -5
CC(C)c1ccc(/C=C(\c2nc3ccccc3[nH]2)S(=O)(=O)c2ccccc2)cc1 | 7 | -1 | -2 | 2231 | -1 | 3
COc1cccc(/C(O)=C2\C(=O)C(=O)N(c3ccccn3)C2c2cccc(OC)c2OC)c1 (stereo not given) | 0 | 0 | 1 | 21089* | 1 | 2
COc1ccc(S(=O)(=O)NCCOc2ccccc2)cc1-n1cnnn1 | -3 | 5 | 1 | 4706 | -1 | -6
O=c1c2oc3ccccc3c2ncn1Cc1ccc(Cl)cc1 | -8 | -7 | -9 | 4344 | 0 | -1
O=C(Nc1ccc2c(c1)OCO2)N1CCN(C/C=C/c2ccccc2)CC1 | -2 | -2 | -4 | 17067* | -2 | -9
SMILES | BJeLR lethal | Anthrax LF prot | BoNT-F LC inh | Autofluor counter | BoNT A protease | 3CLpro inhibitor
O=C(Nc1ccc([N+](=O)[O-])cc1)OC1CCS(=O)(=O)C1 (stereo not given) | nt | 1 | -8 | 5412 | 0 | nt
CCOC(=O)c1c(C)[nH]c(C)c1C(=O)CSc1ncccn1 | 0 | -1 | 5 | 21577* | 4 | -4
CNc1ccc(Br)cc(C(=O)/C=C/c2cccc(OC)c2)c1=O | -2 | 19 | 10 | 17911* | 16 | 4
COc1ccc(C(=O)NCC2(c3ccccc3)CCOCC2)cc1[N+](=O)[O-] | -12 | 0 | -4 | 2436 | 0 | -2
CCC(C)NC(=O)CSc1nc2ccccc2c(=O)n1CCCC(=O)NCC1CCCO1 (stereo not given) | -5 | -2 | -2 | 22505* | ? | 5
C[C@@H]1CN([C@@H](C)CO)C(=O)c2cc(C3=CCCCC3)cnc2O[C@H]1CN(C)C(=O)Nc1cccc(F)c1 | nt | -4 | -4 | 4150 | -1 | nt
CCSc1ccc(C(=O)Nc2cccc(C)n2)cc1[N+](=O)[O-] | -6 | 2 | -6 | 2606 | -1 | -1
COCCn1c(=S)[nH]c2cc(C(=O)N3CCc4ccccc43)ccc2c1=O | 9 | -4 | -5 | 24139* | -4 | -6
N#Cc1nc(COc2ccc(F)cc2)oc1N1CCN(Cc2ccccc2)CC1 | 0 | -9 | -7 | 4287 | 0 | -4
O=C(Nc1ccc2c(c1)OCO2)C1CC(c2ccc(F)cc2)=NO1 (stereo not given) | 3 | -4 | 2 | 4198 | -1 | 2
CCOc1ccc(NC(=O)NCCCSC2CCCCC2)cc1 | 1 | 1 | 0 | 22514* | 0 | -6
CCC1=NN2C(=N)/C(=C\c3ccc(OCCOc4ccc(NC(C)=O)cc4)cc3)C(=O)N=C2S1 | -10 | 51* | 16 | 3515 | 3 | -1
CC(C)OC(=O)c1cccnc1SCc1cc(=O)n2ccccc2n1 | 4 | 0 | -5 | 24425* | -2 | -2
CCN(CC)c1ccc(C=N/C(C#N)=C(\N)C#N)cc1 | 2 | -4 | -8 | 17577* | 4 | 1
Cc1ccccc1-c1nc(CN2CCC(C(=O)NCCCN3CCOCC3)CC2)c(C)o1 | 0 | -3 | -5 | 26327* | ? | 4
CCOC(=O)c1cccc(S(=O)(=O)N(CCO)Cc2cc3cc(OC)c(OC)cc3[nH]c2=O)c1 | 0 | 3 | -1 | 24123* | -1 | 2
COc1ccc(-c2cc(C(=O)Nc3ccccc3SC)no2)cc1 | -7 | -2 | -7 | 3844 | 1 | 4
CCn1c(SCC(=O)NCc2ccco2)nnc1-c1cccs1 | nt | -7 | 6 | 19582* | ? | -7
CCOc1ccc2nc(SCC(=O)NC(=O)NCc3ccco3)sc2c1 | 0 | -3 | -6 | 2969 | 0 | -1
CSc1nc(C)cc(OCC(=O)n2nc(C)cc2C)n1 | 7 | -5 | 0 | 23438* | ? | -3
Cc1nc2ccc(Cl)cc2nc(C)/c1=N\O | 3 | 5 | -6 | 2982 | 0 | 1
Cc1ccsc1/C=N/N=C/c1sccc1C | 21 | -6 | 2 | 3635 | -1 | -1
O=C(CCc1ccc(S(=O)(=O)N2CCOCC2)cc1)N1CCCC1 | -7 | -2 | -3 | 23425* | ? | -11
Cc1ccc(NC(=O)COc2ccc(C(=O)c3ccccc3)cc2)c(O)c1 | 5 | -1 | 4 | 5620 | 0 | 4
O=C(OCCN1C(=O)c2cccc3c(N4CCOCC4)ccc(c23)C1=O)c1ccc(Cl)cc1 | 36 | 12 | 12 | 3644 | 34* | 2
